These results are taken from the supplement of paper PMC6992640.

Among the test systems are HCI01; HCI03; HCI09; HCI11; HCI13; HCI16; UCD52; WHIM2; WHIM30.
Common to all, as to assay: cell viability (% of vehicle); higher = less cytotoxic
Conditions in all cases: 10 µM; 72 h

± gives the standard deviation of the averaged measurements.
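Note: PDX cells carrying CMV promoter-driven luciferase, viability read as total photon flux per second by IVIS imaging following D-luciferin, vehicle control 0.1% DMSO.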

Consider `Cc1c(F)cc(C(=O)NC2CC2)cc1-c1ccc(C(=O)NCC(C)(C)C)cn1` [Losmapimod], for which the cell viability turned out to be 84 ± 16 in the experiment on HCI01 (cells of a triple-negative basal-like breast cancer xenograft); 91.4 in the experiment on HCI03 (cells of an ER-positive luminal breast cancer xenograft); 84.4 ± 21 in the experiment with HCI09; 60 in the experiment with HCI11; 71 ± 2.2 with HCI13; 81.6 with HCI16. For the same compound, the cell viability in the experiment with UCD52 came to 58.1 ± 1.8; in the experiment with WHIM2, 76.5 ± 16; in the experiment with WHIM30, 101 ± 6.2.

`Nc1cccc2c1CN(C1CCC(=O)NC1=O)C2=O` (stereo unspecified) [Lenalidomide (CC-5013)]: the cell viability with HCI01 amounted to 111 ± 4.1; in the experiment with HCI03, 107; in the experiment with HCI09 it was 85.5 ± 10; in the experiment on HCI11 (cells of an ER-positive luminal breast cancer xenograft), 102; in the experiment on HCI13 (cells of an ER-positive luminal breast cancer xenograft), 80.5 ± 0.91; with HCI16, 101. Moreover, the values for the cell viability in the experiment with UCD52, in the experiment on WHIM2 (cells of a triple-negative basal-like breast cancer xenograft) and with WHIM30 were 80.5 ± 12, 78.6 ± 3.5 and 134 ± 6.6, respectively.

Consider `O=C(O)C=Cc1ccc(Cn2ccnc2)cc1` [Ozagrel], for which the cell viability amounted to 95.1 ± 6.6 with HCI01; 145 in the experiment with HCI03; 90.9 ± 16 with HCI09; 106 in the experiment with HCI11; 116 ± 6.6 in the experiment on HCI13; 98.4 in the experiment with HCI16. Further, the cell viability with UCD52 was found to be 88 ± 3.2; in the experiment on WHIM2, 97.8 ± 2.4; with WHIM30, 87.2 ± 20.

As to `CCN1CCN(C(=O)NC(C(=O)NC2C(=O)N3C(C(=O)O)=C(CSc4nnnn4C)CSC23)c2ccc(O)cc2)C(=O)C1=O` (stereo unspecified) [Cefoperazone], the cell viability came out at 110.1 ± 0.54 in the experiment with HCI01; 158 in the experiment with HCI03; 120 ± 16 in the experiment with HCI09; 132 with HCI11; 174 ± 9.6 in the experiment with HCI13; 104 in the experiment on HCI16 (cells of a triple-negative basal-like breast cancer xenograft). In addition, the cell viability in the experiment with UCD52 was 131 ± 18; in the experiment with WHIM2, 108 ± 22.

For the compound `CC(=O)OCC(CCn1cnc2cnc(N)nc21)COC(C)=O` [Famciclovir], the cell viability in the experiment on HCI01 was 112 ± 17; in the experiment with HCI03, 114; in the experiment with HCI09, 93.4 ± 4.1; in the experiment on HCI11 it was 96.3; with HCI13 it was 123 ± 7.6; in the experiment with HCI16, 136. Moreover, the cell viability in the experiment with UCD52 was determined as 85.3 ± 8.4; in the experiment on WHIM2, 106 ± 7.2; in the experiment on WHIM30 (cells of a triple-negative basal-like breast cancer xenograft), 114 ± 2.1.

In the case of `COc1cc(OC)c(C=CS(=O)(=O)Cc2ccc(OC)c(NCC(=O)[O-])c2)c(OC)c1.[Na+]`, the cell viability in the experiment with HCI01 is 126.6 ± 0.39; with HCI03 it was 111; in the experiment on HCI09 (cells of a triple-negative luminal androgen receptor type breast cancer xenograft) it was 112 ± 11; in the experiment on HCI11, 99.6; in the experiment with HCI13, 40.1 ± 4.7; in the experiment with HCI16 it was 115. The cell viability is 117 ± 20 in the experiment with UCD52, 73.9 ± 14 in the experiment with WHIM2 and 112 ± 16 in the experiment with WHIM30.

Regarding `Nc1c(CC(=O)[O-])cccc1C(=O)c1ccc(Br)cc1.[Na+]` [Bromfenac Sodium], the cell viability stood at 134 ± 34 in the experiment with HCI01; 104 in the experiment on HCI03; 82.1 ± 13 with HCI09; 103 in the experiment with HCI11; 76.6 ± 16 in the experiment on HCI13; 96.2 in the experiment on HCI16. Further, the cell viability with UCD52 was found to be 89 ± 4; with WHIM2 it was 132 ± 25; in the experiment with WHIM30 it was 111 ± 6.5.

Regarding `Cl.O=C(Nc1ccccc1)OCC(CN1CCCCC1)OC(=O)Nc1ccccc1` (stereo unspecified) [Diperodon HCl], the cell viability in the experiment on HCI01 was determined as 99 ± 2.1; in the experiment on HCI03, 124; in the experiment with HCI09 it was 97.9 ± 2.3; in the experiment with HCI11, 119; with HCI13 it was 162 ± 49; in the experiment with HCI16 it was 138. Besides, the cell viability was 84.2 ± 13 with UCD52, 94.3 ± 20 with WHIM2 and 167 ± 16 with WHIM30.
